# Assay results from PubChem BioAssay AID1159580 (chemical genetic matrix, 2015).
# About 2,000 (36%) of roughly 5,500 compounds were called active. Roughly 18% stayed inconclusive and do not appear here. The list shows a part of the results. A number with no mark means an inactive call. Rule as the data show it: active = normalized growth mostly below about 0.91 (no sharp cut-off); inconclusive = no clear call, values can overlap the other calls; inactive = mostly above about 0.92.
# Assay: chemical genetic growth profiling, strain panel (AID 1159580);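 also: tested at 20 µM; growth read once vehicle control cultures reached saturation at 30 °C; 1 = growth at the plate median or of vehicle wells; lower values mean less growth of the strain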
# Details: growth OD
# [1] = S. cerevisiae deletion strains, locus YAL013W, strain DEP1, active compounds read low
# [2] = S. cerevisiae deletion strains, locus YBR229C, strain ROT2, active compounds read low
# [3] = S. cerevisiae deletion strains, locus YDL101C, strain DUN1, active compounds read low
# [4] = S. cerevisiae deletion strains, locus YDR150W, strain NUM1, active compounds read low
# [5] = S. cerevisiae deletion strains, locus YEL061C, strain CIN8, active compounds read low
# [6] = S. cerevisiae deletion strains, locus YGR078C, strain PAC10, active compounds read low
# [7] = S. cerevisiae deletion strains, locus YHR030C, strain SLT2, active compounds read low
# [8] = S. cerevisiae deletion strains, locus YHR087W, strain rtc3, active compounds read low
# [9] = S. cerevisiae deletion strains, locus YJL187C, strain SWE1, active compounds read low
# [10] = S. cerevisiae deletion strains, locus YJR043C, strain POL32, active compounds read low
# [11] = S. cerevisiae deletion strains, locus YJR075W, strain HOC1, active compounds read low
# [12] = S. cerevisiae deletion strains, locus YLR039C, strain RIC1, active compounds read low
# [13] = S. cerevisiae deletion strains, locus YLR058C, strain SHM2 (second series), active compounds read low
# [14] = S. cerevisiae deletion strains, locus YLR085C, strain ARP6, active compounds read low
# [15] = S. cerevisiae deletion strains, locus YLR262C, strain YPT6, active compounds read low
# [16] = S. cerevisiae deletion strains, locus YML094W, strain GIM5, active compounds read low
# [17] = S. cerevisiae deletion strains, locus YMR219W, strain ESC1, active compounds read low
# [18] = S. cerevisiae deletion strains, locus YMR263W, strain SAP30, active compounds read low
# [19] = S. cerevisiae deletion strains, locus YNL153C, strain GIM3, active compounds read low
# [20] = S. cerevisiae deletion strains, locus YNL298W, strain CLA4 (second series), active compounds read low
# [21] = S. cerevisiae deletion strains, locus YNL322C, strain KRE1, active compounds read low
# [22] = S. cerevisiae deletion strains, locus YNR030W, strain Alg12, active compounds read low
# [23] = S. cerevisiae deletion strains, locus YPL055C, strain LGE1, active compounds read low
# [24] = S. cerevisiae deletion strains, locus YPL241C, strain CIN2, active compounds read low
# [25] = S. cerevisiae deletion strains, locus YPR135W, strain CTF4, active compounds read low
# [26] = S. cerevisiae strains, strain wild type, active compounds read low
# [27] = S. cerevisiae deletion strains, locus YCL061C, strain MRC1, active compounds read low
# [28] = S. cerevisiae deletion strains, locus YOL006C, strain TOP1, active compounds read low
compound,measurement,setting,value
CC(=O)/C(=C\N(C)C)Sc1nnc(C(F)(F)F)n1C,normalized growth,[1],1.06
same,normalized growth,[2],1.03
same,normalized growth,[3],0.968
same,normalized growth,[4],1.02
same,normalized growth,[5],1.01
same,normalized growth,[6],1.01
same,normalized growth,[7],1.06
same,normalized growth,[8],1.04
same,normalized growth,[9],0.998
same,normalized growth,[10],1.01
same,normalized growth,[11],0.987
same,normalized growth,"S. cerevisiae deletion strains, locus YKL190W, strain CNB1, active compounds read low",0.993
same,normalized growth,[12],1.05
same,normalized growth,[13],1
same,normalized growth,[14],1.16
same,normalized growth,[15],1.01
same,normalized growth,[16],1.06
same,normalized growth,[17],1.02
same,normalized growth,[18],1.01
same,normalized growth,"S. cerevisiae deletion strains, locus YNL128W, strain TEP1, active compounds read low",1.01
same,normalized growth,[19],1.02
same,normalized growth,[20],1.03
same,normalized growth,[21],1
same,normalized growth,[22],1.02
same,normalized growth,[23],1.09
same,normalized growth,[24],1.1
same,normalized growth,[25],1.21
same,normalized growth,[26],1.01
CC(=O)/C(=C\N(C)C)Sc1ccc(Cl)cc1,normalized growth,[1],0.883 (active)
same,normalized growth,[2],0.82 (active)
same,normalized growth,[27],0.838 (active)
same,normalized growth,[3],0.897 (active)
same,normalized growth,"S. cerevisiae deletion strains, locus YDL134C, strain PPH21, active compounds read low",0.976
same,normalized growth,[4],0.859
same,normalized growth,[5],0.989
same,normalized growth,[6],0.817 (active)
same,normalized growth,[7],1.02
same,normalized growth,[8],0.832 (active)
same,normalized growth,[10],0.888 (active)
same,normalized growth,[11],0.776 (active)
same,normalized growth,[12],0.876
same,normalized growth,[13],0.817 (active)
same,normalized growth,[14],1.12
same,normalized growth,[15],0.873
same,normalized growth,[16],1.07
same,normalized growth,[17],0.86 (active)
same,normalized growth,[18],0.839 (active)
same,normalized growth,[19],0.793 (active)
same,normalized growth,[20],1.03
same,normalized growth,[21],0.819 (active)
same,normalized growth,[22],1.03
same,normalized growth,[28],1.09
same,normalized growth,[23],0.933
same,normalized growth,[24],0.937
same,normalized growth,[25],1.29
same,normalized growth,[26],0.975
Cc1c(-n2cccc2)cc2c(c1[N+](=O)[O-])C(C)(C)CC2(C)C,normalized growth,[1],1.01
same,normalized growth,[2],1.01
same,normalized growth,[27],1.01
same,normalized growth,[3],1.02
same,normalized growth,[4],1.02
same,normalized growth,[5],1
same,normalized growth,[6],1.02
same,normalized growth,[7],1.05
same,normalized growth,[8],1.01
same,normalized growth,[9],1.02
same,normalized growth,[10],1.01
same,normalized growth,[11],1.05
same,normalized growth,[12],1.06
same,normalized growth,[13],0.994
same,normalized growth,[14],1.01
same,normalized growth,[15],1.07
same,normalized growth,[16],1.02
same,normalized growth,[17],1.02
same,normalized growth,[18],1
same,normalized growth,[19],0.998
same,normalized growth,[20],1.04
same,normalized growth,[21],1.02
same,normalized growth,[22],1.01
same,normalized growth,[28],1.03
same,normalized growth,[23],1
same,normalized growth,[24],1
same,normalized growth,[25],1.04
